Sampled rows, rich in hits. Any-hit rate of the full collection: about 10%.
HEK cytotox: Cytotoxic Profiling in HEK 293 Cell Line of Diverse Libraries Using Quantitative High-Throughput Screening; HEK 293 viability, ATP luminescence (CellTiter-Glo), 48-72 h; AID 1345083, 2018; Potency, µM (doses to about 115 µM), hits mostly inhibitors; 94,000 compounds, 6.6% hits; also: nearly all actives have a fitted effect of over 60% in size
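HEK 293 cells seeded at 250 cells/well were exposed to compound for 48 or 72 hr at 37 degree Celsius. Viability taken as ATP content by CellTiter-Glo luminescence.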
hNpr1 antagonist: Natriuretic polypeptide receptor (hNpr1) antagonism - Primary qHTS. HEK293 hNpr1 GloSensor cGMP, ANP-stimulated luminescence. Potency, µM (top dose mostly 46.3 µM), usual class: inhibitors. Atrial natriuretic peptide receptor 1 (Homo sapiens), P16066. AID 1347048, 2019. 76,000 compounds, 1.6% hits; calls by dose curve; also: nearly all actives have a fitted effect of over 60% in size
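HEK293 cells stably expressing human Npr1 and cGMP GloSensor pGS-40F, loaded 2 h with 2% GloSensor reagent, given compound 30 min at room temperature. Luminescence read before and 20 min after 0.1 nM hNppA.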
GPT2 inh: Primary qHTS assay for inhibitors of Glutamate pyruvate transaminase 2 (GPT2). Recombinant GPT2, coupled pyruvate oxidase/HRP Amplex Red fluorescence. Potency, µM (titrated, usually from 57.7 µM), most hits filed as inhibitors. 100,000 compounds, 0.25% hits; also: nearly all actives have a fitted effect of over 60% in size
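Fluorescence of coupled pyruvate oxidase/HRP/Amplex Red system (50uM Amplex, 30 min, dark) reports pyruvate formed by GPT2. Enzyme reaction: 10ng/uL GPT2, 2mM L-alanine, 250uM a-KG, 30 min room temperature, pH 7.5; 50uM AOA control.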
3T3 cytotox: Cytotoxic Profiling in NIH 3T3 Cell Line of Diverse Libraries Using Quantitative High-Throughput Screening | NIH 3T3 viability, CellTiter-Glo ATP luminescence, 48-72 h | Potency, µM (series often up to 96.7 µM), usual class: inhibitors | 94,000 compounds, 4.3% hits; also: nearly all actives have a fitted effect of over 55% in size
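Cytotoxicity is measured as loss of cellular ATP: NIH 3T3 cells (400/well) are exposed to compound for 48 or 72 hr at 37 °C, then CellTiter-Glo luminescence is imaged after 10 min at room temperature.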
FLuc inh: Firefly luciferase inhibition profiling of diverse chemical library using quantitative high-throughput screening; Luciferin 4-monooxygenase (Photinus pyralis), P08659; purified P. pyralis luciferase, luminescence, biochemical; Potency, µM (doses to about 115 µM), hits mostly inhibitors; 76,000 compounds, 2.5% hits; AID 1347043, 2019; also: nearly all actives have a fitted effect of over 65% in size
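Cell-free enzyme assay, 10nM P. pyralis luciferase, luciferin and ATP each at 10uM. Inhibition profiled over a 6-point titration, read as luminescence.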
Of the large screens only hits and unclear results are named; the others gave an inactive call. Unless noted, calls follow the shape of the dose curve; as a rule, active = well fitted curve in the direction sought with a large enough effect; inconclusive = small, poorly fitted or top-dose-only effect, or another doubt; inactive = no such curve, though single readings can be large; an effect the other way counts as inactive or inconclusive.

CC1=C[C@@H](CNC(=O)c2ccccc2)[C@H](C(C)C)C[C@H]1Cc1nc2ccc(C)cc2[nH]1	HEK cytotox 50.1µM, 3T3 cytotox inconclusive
COCCN1CCC2(C1)CN(C)c1ccc(C(=O)NCc3ccccc3)cc12 (centres undefined)	HEK cytotox inconclusive, 3T3 cytotox inconclusive, FLuc inh 20µM
COCCOc1ccc(-c2noc([C@@H]3CCCN3Cc3c[nH]c4ccccc34)n2)cn1	HEK cytotox inconclusive
N#Cc1cccc(C(=O)N2CCN3CCS(=O)(=O)N(C4CC4)C(=O)C3C2)c1 (centres undefined)	none (no result: hNpr1 antagonist, FLuc inh)
CC1CC(=O)C2=C(O1)OC1(C)CCC3C(C)(C)C=CC(=O)C3(C)C1C2 (centres undefined)	none (no result: HEK cytotox, hNpr1 antagonist, 3T3 cytotox, FLuc inh)
O=C(c1cccc(Cl)c1)N1CCN(Cc2ccccc2-c2ccccc2F)CC1	HEK cytotox inconclusive, 3T3 cytotox 45µM (no result: hNpr1 antagonist, FLuc inh)
CC(C)CCN1CCC2(C1)C(=NC1CCCC1)NC(=O)N2c1cccnc1 (centres undefined)	3T3 cytotox 32µM (no result: hNpr1 antagonist, FLuc inh)
COc1ccc(-n2nc3n(c2=O)CCN(C(=O)c2ccc(C(F)(F)F)cc2)C3)cc1	3T3 cytotox 32µM (no result: hNpr1 antagonist, FLuc inh)
CCOC(=O)C[C@@H]1C[C@@H](C(C)C)[C@H](CNC(=O)c2ccncc2)C=C1C	HEK cytotox 89µM, hNpr1 antagonist inconclusive, 3T3 cytotox inconclusive
CCOC(=O)C1=CN(CC(=O)Nc2ccc(C(C)=O)cc2)S(=O)(=O)N=C1C	HEK cytotox inconclusive, 3T3 cytotox inconclusive
O=C(NC[C@H]1COCc2nc3cc(C(F)(F)F)ccc3n21)C1CC1	HEK cytotox inconclusive
COc1ccc(CN(C)CC2CCN(CCc3ccc(F)cc3)CC2)cc1Cn1cccn1	HEK cytotox 28µM, 3T3 cytotox 40µM
CC1=C[C@@H](CNC(=O)CCC(=O)O)[C@H](C(C)C)C[C@H]1Cc1nc2ccncc2[nH]1	none
O=C(Nc1ccccc1F)N1CC(Oc2ccc(-c3nc(-c4ccccc4)no3)cc2)C1	FLuc inh inconclusive
COc1ccc(-c2cc(N3CCN(C(=O)c4ccc(N(C)C)cc4)CC3)n[nH]2)cc1	HEK cytotox inconclusive, 3T3 cytotox inconclusive
CN(C)c1ccc(CN2CCCC3(C2)C(=NC2CCCC2)NC(=O)N3c2cc(F)cc(F)c2)cc1 (centres undefined)	none (no result: hNpr1 antagonist, FLuc inh)
Cc1cc(NC(=O)CN2C(=O)NC(c3ccccc3Cl)C3=C2COC3=O)ccc1Br (centres undefined)	HEK cytotox 44.7µM, 3T3 cytotox 39.8µM, FLuc inh inconclusive
COc1ccc(NC(=O)Cc2c[nH]c3ncc(-c4cnn(C)c4)cc23)cn1	3T3 cytotox 50µM
O=C(c1ccc(CNc2nccc(-c3cccnc3)n2)cc1)N1CCCCC1	HEK cytotox 40µM, 3T3 cytotox 50µM
Cc1ccc(Nc2ccnc(N3CCC(NC(=O)Cc4cccc(Cl)c4)CC3)n2)cc1	HEK cytotox 25µM, 3T3 cytotox 18µM (no result: hNpr1 antagonist, FLuc inh)
CN(Cc1ccc(F)cc1)c1ccc2ncc(Nc3ccc4c(c3)OCCO4)n2n1	HEK cytotox 40µM, 3T3 cytotox inconclusive
O=C1NCCCCCCN(Cc2ccncc2)[C@@H]2CN(S(=O)(=O)c3cccc(F)c3)CC[C@H]12	none
Cc1cccc(C(=O)N[C@@H]2CN(C3CCOCC3)C[C@H]2CN(C)C)c1	HEK cytotox inconclusive
Cc1cccc(OCC(=O)N2CCC(c3n[nH]c(=O)n3Cc3ccc(F)cc3)CC2)c1	3T3 cytotox 20µM
O=C(c1cc(=O)[nH]c2cc(F)ccc12)N1CCCC(CCc2ccc(F)cc2)C1 (centres undefined)	HEK cytotox inconclusive, hNpr1 antagonist inconclusive, 3T3 cytotox inconclusive
O=C(NCc1ccncc1)[C@@H]1C[C@@H](c2ccc(F)cc2)N(CCOc2ccccc2)C1	HEK cytotox inconclusive, 3T3 cytotox inconclusive
Cc1cc(Cl)ccc1OCC(=O)N1CCC(c2n[nH]c(=O)n2-c2ccccc2)CC1	HEK cytotox inconclusive, 3T3 cytotox 40µM
COc1cccc(-c2ccc(CN3CCCC(NC(=O)c4ccc(Cl)nc4)C3)cc2)c1 (centres undefined)	HEK cytotox 14.1µM, GPT2 inh inconclusive, 3T3 cytotox 31.6µM (no result: hNpr1 antagonist, FLuc inh)
CN(C)CCNC(=O)Cc1c[nH]c2ncc(-c3ccccc3)cc12	HEK cytotox 112µM, 3T3 cytotox inconclusive
Cc1ncsc1C(=O)N1CC(CNC(=O)Cc2ccccc2)C2(C1)CN(c1ccccc1)C2 (centres undefined)	3T3 cytotox inconclusive
CCOC(=O)C1=C(C)N=C2SC=C(CC(=O)N3CCC(C)CC3)N2C1c1ccccc1F (centres undefined)	HEK cytotox 40µM, 3T3 cytotox inconclusive
Cc1nn2c(c1-c1ccccc1C(C)C)N(C(=O)c1ccnn1C)CCC2	HEK cytotox inconclusive, 3T3 cytotox inconclusive
COc1ccc(C(=O)N2CCCC(c3nn(-c4ccccn4)c(=O)[nH]3)C2)cc1 (centres undefined)	none (no result: hNpr1 antagonist, FLuc inh)
COCCOC1CCN(C(=O)c2cccc(OC)c2)C1 (centres undefined)	none (no result: hNpr1 antagonist, FLuc inh)
COc1ccc(-c2cc3c(ccn3Cc3ccncc3)c(N3CCOCC3)n2)cn1	HEK cytotox inconclusive, 3T3 cytotox inconclusive
Cn1cnc2cc(-c3ccc(CO)cc3)cc(C(=O)NCc3cccnc3)c21	3T3 cytotox inconclusive
COc1ccc(-c2ccc3c(c2)C(=O)N2CC[C@H](NS(=O)(=O)c4cccs4)[C@H]2C(=O)N3)cc1	HEK cytotox 22µM, hNpr1 antagonist inconclusive, 3T3 cytotox inconclusive, FLuc inh inconclusive
O=C(c1ccc2nnc(Cc3ccc(Cl)cc3)n2c1)N1CCOCC1	none (no result: hNpr1 antagonist, FLuc inh)
Cc1ccc([C@H]2C[C@@H](O)[C@@H](O)[C@@H]2NC2CCOCC2)cc1	none
O=C(C1CCCCC1)N1CCC(C2CCN(Cc3cccc(F)c3F)CC2)C1 (centres undefined)	HEK cytotox 79µM, 3T3 cytotox inconclusive
COc1ccccc1CN1CCC[C@H]1c1nc(-c2ccc(F)cn2)no1	HEK cytotox 17.8µM
Cc1ccc(NC(=O)CN2C(=O)NC(c3ccccc3Cl)C3=C2COC3=O)cc1C (centres undefined)	HEK cytotox inconclusive, 3T3 cytotox inconclusive, FLuc inh inconclusive
COc1ccccc1NC(=O)c1cc(-c2ccc(C(F)(F)F)cc2)nc2c1cnn2C	none (no result: hNpr1 antagonist, GPT2 inh, FLuc inh)
Cc1nnc2ccc(N3CCC(NC(=O)c4ccccc4)C3)nn12 (centres undefined)	none (no result: hNpr1 antagonist, GPT2 inh, FLuc inh)
O=C(CN1C(=O)NC(c2ccc(Cl)cc2)C2=C1COC2=O)Nc1ccc(Cl)cc1F (centres undefined)	HEK cytotox inconclusive, 3T3 cytotox 35.5µM
O=C(NCc1cccc(F)c1)C1CCN(Cc2ccccc2-c2ccccc2F)CC1	HEK cytotox 40µM, 3T3 cytotox inconclusive (no result: hNpr1 antagonist, GPT2 inh, FLuc inh)
